{"source": "PubChem BioAssay AID588753", "about": "(Vanderbilt Specialized Chemistry Center, 2011)", "test": "PubChem AID 588753", "conditions": "Ricerca radioligand binding panel, % inhibition, at 10 µM, stronger effect = higher value", "note": "Calls of active or inactive are those of the source. No rule for the calls is given here."}
{"smiles": "C[C@@H](NC(=O)c1ccc(C#Cc2cccc(F)c2)cn1)C(C)(C)O", "values": [{"measurement": "inhibition", "setting": "L-type Ca channel DHP site", "value": 22, "unit": "%"}, {"measurement": "inhibition", "setting": "NMDA phencyclidine site", "value": 25, "unit": "%"}, {"measurement": "inhibition", "setting": "adenosine A2a binding", "value": 12, "unit": "%"}, {"measurement": "inhibition", "setting": "adrenergic alpha1A binding", "value": 18, "unit": "%"}, {"measurement": "inhibition", "value": "8% (inactive)"}, {"measurement": "inhibition", "setting": "dopamine transporter binding", "value": 8, "unit": "%"}, {"measurement": "inhibition", "setting": "hERG binding", "value": -2, "unit": "%"}, {"measurement": "inhibition", "setting": "leukotriene CysLT1 binding", "value": 17, "unit": "%"}, {"measurement": "inhibition", "setting": "norepinephrine transporter binding", "value": 9, "unit": "%"}, {"measurement": "inhibition", "setting": "purinergic P2XY binding", "value": 24, "unit": "%"}, {"measurement": "inhibition", "setting": "serotonin 5-HT2B binding", "value": 36, "unit": "%"}, {"measurement": "inhibition", "setting": "serotonin transporter binding", "value": 6, "unit": "%"}, {"measurement": "inhibition", "setting": "sigma 1 binding", "value": 31, "unit": "%"}]}
